Results on seven compounds are retold here after PubChem BioAssay (NCATS).

Results filed as inconclusive are left out. The source made the active and inactive calls. Unless noted, the call rests on the fitted dose curve; in most records, active means well fitted curve in the direction sought with a large enough effect; inconclusive means small, poorly fitted or top-dose-only effect, or another doubt; inactive means no such curve, though single readings can be large; an effect the other way counts as inactive or inconclusive.

For assay [1], the target named is Peroxisome proliferator-activated receptor gamma (Homo sapiens) (UniProt P37231). As to the kind of experiment: qHTS assay for small molecule agonists of peroxisome proliferator-activated receptor gamma signaling (AID 588536; active means well fitted curve in the direction sought with a large enough effect in the signal ratio, with a control signal flat, not every such curve was filed as active; the % refers to the signal ratio;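 further: 0% = DMSO basal wells and 100% = rosiglitazone at 2 µM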). The method in brief: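 Cells were plated and held 6–6.5 h at 37 C, then compounds were added as a titration series. After a further 16 h, CCF4 dye was loaded for 2 h at room temperature and emission at 460/530 nm recorded.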
In general terms: In qHTS, concentration-response curves come from the screen itself.

For assay [2] the target is unchanged. In words: qHTS assay for small molecule antagonists of peroxisome proliferator-activated receptor gamma signaling (AID 588537; active means well fitted inhibition curve with a large enough effect in the signal ratio, with a control signal flat, not every such curve was filed as active; the % refers to the signal ratio;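 further: reporter cells co-stimulated with 50 nM rosiglitazone agonist during compound treatment; % of control where 0% means no effect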). The method in brief: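 Antagonist-mode β-lactamase reporter screen run as a titration series. HEK293 PPARγ-UAS-bla cells are stimulated with rosiglitazone (50 nM final) for 16 h, then CCF4 is read at 460/530 nm. Data are scaled between DMSO and rosiglitazone and fitted to the Hill equation.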

Assay [3] has as its target Vitamin D3 receptor (Homo sapiens) (UniProt P11473). In words: qHTS assay for small molecule agonists of vitamin D receptor signaling (AID 588543; calls by dose curve;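 further: 0% = DMSO basal and 100% = reference agonist control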). The method in brief: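 qHTS in agonist mode: compound titrations stimulate a VDR-driven β-lactamase reporter in HEK293T cells over 16 h at 37 °C. Response normalized to 50 nM 1α,25-dihydroxyvitamin D3 = 100%, DMSO = 0%; Hill fitting gives EC50 and maximal response.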

The target of assay [4] is Thyroid hormone receptor beta (Homo sapiens) (UniProt P10828). In words: qHTS assay for small molecule agonists of thyroid hormone receptor beta signaling (AID 588545; calls by dose curve). A digest of the protocol: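 Agonist-mode beta-lactamase reporter assay, HEK 293 cells, 2% charcoal/dextran FBS; cells plated 4 hrs, compound 18 hrs at 37 C, CCF4 2 hrs RT. Normalized to 10 nM T3 (100%) and DMSO (0%); Hill fit gives EC50, efficacy.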

Assay [5] in a line: qHTS assay for small molecule antagonists of retinoid X receptor alpha signaling (AID 588546; active means well fitted inhibition curve with a large enough effect in the signal ratio, with a control signal flat, not every such curve was filed as active; the % refers to the signal ratio;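 further: cells stimulated with 9-cis-retinoic acid as agonist; on the % scale 0 is the no-effect control and ±100 the full control effect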). The note with it: HEK293T RXRa-UAS-bla, beta-lactamase ratio, antagonist mode; measured here: W530 green channel, cytotoxicity proxy. The method in brief:
(§1)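 Beta-lactamase reporter inhibition, read as CCF4 fluorescence ratio (ex 405, em 460/530 nm) after 2 h at RT. HEK293T UAS-bla cells, 2500/well, were stimulated with 9-cis-RA at 500 or 100 nM final alongside test compound for 18 h at 37 C.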

Assay [6] deals with Retinoic acid receptor RXR-alpha (Homo sapiens) (UniProt P19793). The assay is described as above. The note with it: HEK293T RXRa-UAS-bla, beta-lactamase ratio, antagonist mode. A digest of the protocol: as §1
Assay [7] in a line: qHTS assay for small molecule activators of the p53 signaling pathway (AID 651743; active means well fitted activation curve with a large enough effect in the signal ratio, not every such curve was filed as active; the % refers to the signal ratio; further: series mostly up to about 92 µM; % of control where 0% means no effect). The following applies: HCT-116 p53RE-bla, beta-lactamase FRET ratio, 16 h; activation: stronger effect = higher value. The method in brief: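 After 16 hours compound treatment at 37 C, HCT-116 cells stably expressing p53RE-driven beta-lactamase were loaded with LiveBLAzer B/G FRET substrate for 2 hours at room temperature. Fluorescence intensity served as the p53 activation read-out.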

The nature of assay [8]: qHTS assay for environmental chemicals that activate the Aryl hydrocarbon Receptor (AhR) signaling pathway (AID 651777). Further: % of control where 0% means no effect; nearly all actives have a fitted effect of over 15% in size. The following applies: 1A2-DRE human hepatoma cells, luciferase, 24 h; activation: stronger effect = higher value. The method in brief:
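Induction of CYP1A2 transcription through AhR is detected by luciferase in 1A2-DRE hepatoma cells. Compounds or DMSO act for 24 hr at 37 C before a 30 min One-Glo step at room temperature.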

The target in assay [9] is Peroxisome proliferator-activated receptor alpha (Homo sapiens) (UniProt Q07869). As to the kind of experiment: qHTS assay for small molecule agonists of the peroxisome proliferator-activated receptor alpha (PPARalpha) signaling pathway (AID 651778). Further: % of control where 0% means no effect. The note with it: PathHunter PPARalpha complementation, chemiluminescence, 6 h; max response: stronger effect = higher value. A digest of the protocol:
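Chemiluminescence from complemented enzyme reported PPARalpha activation in cells after 6 hr of compound treatment at 37 C. The detection reagent was incubated for 60 min at room temperature, and compounds were scored as agonists.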

Assay [10] in a line: qHTS assay for small molecule agonists of the antioxidant response element (ARE) signaling pathway measured by Nrf2-dependant transcriptional activity (AID 720636; active means well fitted curve in the direction sought with a large enough effect in the repeat runs; an effect the other way counts as inactive or inconclusive;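 further: HepG2 cells with an ARE-driven luciferase reporter; % of control where 0% means no effect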). A digest of the protocol:
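We exposed ARE-luc HepG2 cells, seeded in assay medium with 1% dialyzed FBS and allowed 6 hr to adhere, to test compounds overnight (16 hr, 37 C) before measuring luciferase with ONE-Glo.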

Assay [11] can be described thus: qHTS assay for small molecule agonists of the antioxidant response element (ARE) signaling pathway measured by Nrf2-dependant transcriptional activity - cell viability counter screen (AID 720653; active means well fitted curve in the direction sought with a large enough effect in the repeat runs; an effect the other way counts as inactive or inconclusive; further: potency means the concentration at half of the fitted maximal effect; on max response: on the % scale 0 is the no-effect control and ±100 the full control effect). The note with it: ARE-bla HepG2 viability, CellTiter-Glo ATP luminescence, 16 h; max response: stronger effect = lower value. The method in brief: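 Cytotoxicity counter screen: intracellular ATP quantified by CellTiter-Glo luminescence in the same ARE-bla HepG2 plates, after 16 h compound exposure and a 2 h beta-lactamase substrate step.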

The nature of assay [12]: qHTS assay for cell viability of HEK293 cells (AID 743288). Further: on the % scale 0 is the no-effect control and ±100 the full control effect; nearly all actives have a fitted effect of over 50% in size. The note with it: ATP luminescence (CellTiter-Glo), 18 h; max response: stronger effect = lower value. The method in brief: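 Quantitative high-throughput screen: compounds were pinned onto parental HEK293 cells (2,000 per well) after a minimum 5 h settling at 37 C, incubated 18 h at 37 C, and intracellular ATP measured by luciferase luminescence.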

A short description of assay [13]: qHTS assay for cell viability of the p53RE-bla HCT-116 cell line (AID 743292). Further: nearly all actives have a fitted effect of over 55% in size. Further: potency means the concentration at half of the fitted maximal effect. A digest of the protocol: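 In this qHTS counter-screen, metabolically competent p53RE-bla HCT-116 cells were counted via their ATP content. Compounds were applied for 16 h at 37 C and luciferase-coupled luminescence was measured.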
The target in assay [14] is Nuclear receptor subfamily 1 group I member 2 (Rattus norvegicus) (UniProt Q9R1A7). As to the kind of experiment: qHTS assay for small molecule activators of the rat pregnane X receptor (rPXR) signaling pathway (AID 651751; call rule not given here; further: 0% is about no effect). The following applies: rPXR reporter cells, luciferase (One-Glo), 24 h.
Assay [15] is described as follows: qHTS assay for small molecule activators of the human pregnane X receptor (PXR) signaling pathway (AID 720659; call rule not given here; further: 0% is about no effect).
The target in assay [16] is Glucocorticoid receptor (Homo sapiens) (UniProt P04150). As to the kind of experiment: qHTS assay for small molecule agonists of glucocorticoid receptor signaling (AID 588532; active means well fitted curve in the direction sought with a large enough effect in the signal ratio, with a control signal flat; the % refers to the signal ratio;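 further: 100% = dexamethasone at 0.1 µM and 0% = DMSO only wells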). The following applies: HeLa MMTV-bla, beta-lactamase ratio, agonist, 18 h; stronger effect = higher value; percent of dexamethasone control, DMSO zero. A digest of the protocol: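 Quantitative HTS using CellSensor MMTV-bla HeLa cells in charcoal/dextran-treated serum; compounds tested up to 92 uM. After 18 h at 37 C, CCF4 dye reported reporter induction.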

The target is the same in assay [17]. In words: qHTS assay for small molecule antagonists of glucocorticoid receptor signaling (AID 588533; active means well fitted inhibition curve with a large enough effect in the signal ratio, with a control signal flat, not every such curve was filed as active; the % refers to the signal ratio;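 further: cells stimulated with 2 nM dexamethasone as agonist; on the % scale 0 is the no-effect control and ±100 the full control effect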). A digest of the protocol:
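Antagonist-mode qHTS: compound titrations added to GRE-bla HeLa cells, then dexamethasone 2 nM final; 18 h, 37 C. CCF4 FRET fluorescence normalized to dexamethasone and DMSO; IC50 from Hill fit.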

Assay [18] can be described thus: qHTS assay for small molecule activators of the nuclear factor-kappa B (NF-kB) signaling pathway (AID 651749; active means well fitted activation curve with a large enough effect in the signal ratio; the % refers to the signal ratio; further: series mostly up to about 77 µM; % of control where 0% means no effect). The note with it: NF-kB-bla ME-180 cells, beta-lactamase FRET ratio, 16 h; activation: stronger effect = higher value. The method in brief: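 Activation measured after 16 hr compound treatment at 37C, 5% CO2, of 2,000 ME-180 cells/well stably expressing an NF-kB response element–driven beta-lactamase reporter, via FRET-disruption fluorescence.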

The nature of assay [19]: qHTS assay for small molecule agonists of retinoid X receptor alpha signaling (AID 588544). The following applies: HEK293T RXRa-UAS-bla, beta-lactamase reporter, 18 h; 530 nm emission.
Assay [20] is described as follows: qHTS assay for small molecule antagonists of peroxisome proliferator-activated receptor delta signaling (AID 588535).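 Further: cells co-treated with a PPAR-delta agonist as stimulator during compound exposure.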 The following applies: HEK293T PPARd-UAS-bla, beta-lactamase FRET ratio, 18 h; 460 nm channel. A digest of the protocol: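 Titrations were run on PPAR-delta-UAS-bla HEK293T cells in charcoal/dextran-stripped serum, incubated 18 h at 37 C. CCF4 fluorescence (460/530 nm) after 2 h RT; Hill equation yields IC50 and maximal response.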

Chain of Nuclear receptor subfamily 1 group I member 2 (Rattus norvegicus) (Q9R1A7 whole entry, looked up): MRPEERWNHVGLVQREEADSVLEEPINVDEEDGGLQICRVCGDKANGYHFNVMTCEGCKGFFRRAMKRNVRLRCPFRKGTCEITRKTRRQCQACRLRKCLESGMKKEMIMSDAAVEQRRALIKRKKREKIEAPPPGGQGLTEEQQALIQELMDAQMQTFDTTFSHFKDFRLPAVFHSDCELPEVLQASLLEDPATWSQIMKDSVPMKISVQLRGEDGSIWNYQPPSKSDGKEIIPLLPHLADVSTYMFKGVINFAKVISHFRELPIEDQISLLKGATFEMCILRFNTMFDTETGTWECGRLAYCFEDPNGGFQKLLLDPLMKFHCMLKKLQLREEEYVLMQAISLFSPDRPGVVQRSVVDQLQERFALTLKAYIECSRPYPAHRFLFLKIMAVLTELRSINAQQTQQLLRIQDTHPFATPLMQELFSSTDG
Chain of Thyroid hormone receptor beta (Homo sapiens) (P10828 whole entry, looked up): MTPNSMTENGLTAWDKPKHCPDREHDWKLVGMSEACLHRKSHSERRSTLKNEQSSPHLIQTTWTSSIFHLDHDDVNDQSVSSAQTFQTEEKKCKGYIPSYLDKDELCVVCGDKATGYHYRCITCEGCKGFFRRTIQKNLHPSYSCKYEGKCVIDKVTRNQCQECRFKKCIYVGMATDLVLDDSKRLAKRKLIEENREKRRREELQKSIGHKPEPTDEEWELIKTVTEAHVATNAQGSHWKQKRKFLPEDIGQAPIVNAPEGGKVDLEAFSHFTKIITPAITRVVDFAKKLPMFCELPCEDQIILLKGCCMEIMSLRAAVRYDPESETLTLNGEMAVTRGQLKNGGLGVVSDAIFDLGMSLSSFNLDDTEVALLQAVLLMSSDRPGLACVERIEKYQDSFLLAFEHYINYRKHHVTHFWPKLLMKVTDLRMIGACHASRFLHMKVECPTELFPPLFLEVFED
Chain of Glucocorticoid receptor (Homo sapiens) (P04150 whole entry, looked up): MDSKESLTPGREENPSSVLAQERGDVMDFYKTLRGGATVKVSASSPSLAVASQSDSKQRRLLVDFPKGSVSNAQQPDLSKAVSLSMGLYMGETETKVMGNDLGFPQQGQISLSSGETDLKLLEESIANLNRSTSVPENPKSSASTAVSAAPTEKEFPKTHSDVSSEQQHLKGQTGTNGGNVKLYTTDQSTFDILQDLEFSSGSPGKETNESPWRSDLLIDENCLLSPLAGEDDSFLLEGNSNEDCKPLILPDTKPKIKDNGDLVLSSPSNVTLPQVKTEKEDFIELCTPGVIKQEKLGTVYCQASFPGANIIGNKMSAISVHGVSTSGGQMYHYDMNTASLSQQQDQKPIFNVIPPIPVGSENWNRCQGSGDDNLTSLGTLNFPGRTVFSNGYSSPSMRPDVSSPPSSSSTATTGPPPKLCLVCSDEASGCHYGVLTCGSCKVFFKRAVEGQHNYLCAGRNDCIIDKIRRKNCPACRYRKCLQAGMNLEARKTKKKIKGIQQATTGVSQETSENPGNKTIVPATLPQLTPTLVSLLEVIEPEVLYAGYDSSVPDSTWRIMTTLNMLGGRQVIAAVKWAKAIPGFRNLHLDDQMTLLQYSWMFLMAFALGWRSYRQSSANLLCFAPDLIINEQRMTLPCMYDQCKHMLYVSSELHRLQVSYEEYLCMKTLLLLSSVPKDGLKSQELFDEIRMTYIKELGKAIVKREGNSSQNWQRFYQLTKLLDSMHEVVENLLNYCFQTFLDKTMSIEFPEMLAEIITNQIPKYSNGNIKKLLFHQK
Chain of Peroxisome proliferator-activated receptor alpha (Homo sapiens) (Q07869 whole entry, looked up): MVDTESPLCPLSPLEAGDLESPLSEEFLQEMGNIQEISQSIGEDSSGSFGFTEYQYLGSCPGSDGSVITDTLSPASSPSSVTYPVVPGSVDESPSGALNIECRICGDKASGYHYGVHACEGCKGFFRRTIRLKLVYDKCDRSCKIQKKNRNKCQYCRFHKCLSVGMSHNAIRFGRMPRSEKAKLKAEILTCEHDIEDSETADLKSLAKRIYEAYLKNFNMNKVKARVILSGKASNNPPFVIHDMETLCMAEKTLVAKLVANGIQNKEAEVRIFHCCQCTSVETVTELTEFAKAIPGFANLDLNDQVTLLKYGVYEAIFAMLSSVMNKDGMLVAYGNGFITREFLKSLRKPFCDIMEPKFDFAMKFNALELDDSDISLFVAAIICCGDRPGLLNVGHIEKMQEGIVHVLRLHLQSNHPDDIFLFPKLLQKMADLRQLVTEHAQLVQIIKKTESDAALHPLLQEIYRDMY
Chain of Peroxisome proliferator-activated receptor gamma (Homo sapiens) (P37231 whole entry, looked up): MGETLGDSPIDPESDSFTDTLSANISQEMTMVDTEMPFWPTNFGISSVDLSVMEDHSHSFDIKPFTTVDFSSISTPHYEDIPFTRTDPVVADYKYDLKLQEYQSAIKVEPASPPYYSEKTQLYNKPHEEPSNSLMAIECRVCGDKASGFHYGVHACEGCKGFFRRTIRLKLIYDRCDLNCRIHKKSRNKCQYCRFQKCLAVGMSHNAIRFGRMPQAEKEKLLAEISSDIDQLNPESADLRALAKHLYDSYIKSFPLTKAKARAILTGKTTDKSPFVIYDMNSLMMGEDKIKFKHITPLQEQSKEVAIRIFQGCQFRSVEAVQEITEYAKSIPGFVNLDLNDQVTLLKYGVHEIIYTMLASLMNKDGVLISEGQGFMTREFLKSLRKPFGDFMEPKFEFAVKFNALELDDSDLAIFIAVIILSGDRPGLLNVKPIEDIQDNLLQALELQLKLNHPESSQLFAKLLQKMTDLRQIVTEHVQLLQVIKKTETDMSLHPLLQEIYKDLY
Chain of Vitamin D3 receptor (Homo sapiens) (P11473 whole entry, looked up): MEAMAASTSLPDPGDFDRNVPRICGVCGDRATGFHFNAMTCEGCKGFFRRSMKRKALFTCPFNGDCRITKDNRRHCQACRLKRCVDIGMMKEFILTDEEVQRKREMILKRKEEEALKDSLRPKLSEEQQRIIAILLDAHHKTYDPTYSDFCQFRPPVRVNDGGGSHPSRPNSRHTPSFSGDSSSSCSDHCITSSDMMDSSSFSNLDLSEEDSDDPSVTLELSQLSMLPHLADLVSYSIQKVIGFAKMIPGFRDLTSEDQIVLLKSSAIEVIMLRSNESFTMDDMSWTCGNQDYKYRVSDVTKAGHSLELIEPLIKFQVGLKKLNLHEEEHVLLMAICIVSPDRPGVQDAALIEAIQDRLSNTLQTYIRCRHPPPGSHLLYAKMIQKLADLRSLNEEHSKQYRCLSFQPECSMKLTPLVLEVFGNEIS
Chain of Retinoic acid receptor RXR-alpha (Homo sapiens) (P19793 whole entry, looked up): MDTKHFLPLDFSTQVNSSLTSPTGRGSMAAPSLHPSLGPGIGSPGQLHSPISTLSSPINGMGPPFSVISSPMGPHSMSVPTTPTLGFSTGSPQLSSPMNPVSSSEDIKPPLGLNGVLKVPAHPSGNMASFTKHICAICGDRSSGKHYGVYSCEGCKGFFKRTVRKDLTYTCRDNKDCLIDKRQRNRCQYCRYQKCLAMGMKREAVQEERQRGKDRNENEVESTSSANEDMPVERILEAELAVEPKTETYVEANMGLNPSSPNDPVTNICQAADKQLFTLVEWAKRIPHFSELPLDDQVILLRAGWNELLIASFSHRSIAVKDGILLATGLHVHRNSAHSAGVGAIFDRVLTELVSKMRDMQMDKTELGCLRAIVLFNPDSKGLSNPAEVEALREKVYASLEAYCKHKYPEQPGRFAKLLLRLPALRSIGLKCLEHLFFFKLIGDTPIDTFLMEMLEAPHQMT

In the case of `CCCOC(=O)NCCCN(C)C`, the call in [1], in assay [3] and in [15] was inactive. The Potency result in assay [2], in assay [4], in assay [10] and in [13] was “inactive” each time. Further, the max response in assay [5] is -8.13%; in assay [6], 1.48% (inactive); in assay [9], -0.73% (inactive); in [11], -5.96% (inactive); in assay [12], -0.93% (inactive); in assay [14], 8.36% (inactive). Also, the activation in [7] was -1.96% (inactive); in assay [8], 2.96% (inactive).

Take `CCCCCOC(=O)COc1cc(N2C(=O)C3=C(CCCC3)C2=O)c(F)cc1Cl`: the activation in assay [16] was 3.85% (inactive); in [8] it was 0.703% (inactive). For the same compound, the Potency entry in [17] and in [4] was “inactive” in each case. For the same compound, the call in assay [3] and in [15] was inactive. For the same compound, the max response was 1.28% (inactive) in assay [9], 8.37% (inactive) in [11], 4.43% (inactive) in assay [12] and 4.68% (inactive) in assay [14].

In the case of `CN(C)c1ccc(C(c2ccccc2)c2ccc(N(C)C)cc2)cc1`, the outcome in assay [3] was inactive. For the same compound, the figures for the activation in assay [7], in assay [18] and in [8] were -0.413% (inactive), 5.79% (inactive) and 1.41% (inactive), respectively. For the same compound, the max response in assay [9] was -1.55% (inactive); in [11] it was -16.8% (inactive); in assay [12], -22.1% (inactive); in [14], 5.9% (inactive). The Potency result in assay [10] and in assay [13] was “inactive” throughout.

With `COC(=O)c1ccc(CNS(C)(=O)=O)cc1S(=O)(=O)NC(=O)Nc1nc(OC)cc(OC)n1`, the activation in assay [16] is -4.55% (inactive); in assay [7], -5.96% (inactive); in assay [18], 1.5% (inactive); in [8], -2.23% (inactive). For the same compound, the Potency entry in assay [17], in assay [2], in [4] and in assay [10] was “inactive” each time. For the same compound, the result in assay [3] and in assay [15] was inactive. Further, the max response in assay [19] was 10.6%; in [5] it was -12.9%; in assay [11], 12.1% (inactive); in assay [12], 10.3% (inactive); in assay [14], -5.5% (inactive).

Take `C=C(C)C(=O)OCCN(C)C`: the max response is -44.3% in [20]; 0.555% in assay [5]; 6.15% (inactive) in assay [6]; -0.281% (inactive) in [9]; -4.72% (inactive) in assay [11]; -8.88% (inactive) in assay [12]. In addition, the max response in assay [14] is 5.37% (inactive). In addition, the Potency result in [2], in assay [4], in assay [10] and in assay [13] was “inactive” in each case. The compound was classed as inactive in assay [3] and in [15]. The figures for the activation in assay [7] and in [8] were -0.52% (inactive) and 0.477% (inactive), respectively.

Turning to `CCCCC(CC)COC(=O)CS` (stereo not given), the results for the activation in assay [16], in [7] and in assay [18] were 8.21% (inactive), -0.039% (inactive) and 1.76% (inactive), respectively. The Potency entry in assay [17], in [4], in [10] and in [13] was “inactive” each time. Further, the compound was classed as inactive in assay [3] and in assay [15]. Also, the max response in assay [19] was -9.7%; in assay [5], -9.5%; in assay [9], -1.44% (inactive); in [11] it was 1.32% (inactive); in assay [12], -2.56% (inactive); in [14], 0.0458% (inactive).

As for `Cc1cc(Cc2cc(C)cc(C(C)(C)C)c2O)c(O)c(C(C)(C)C)c1`, the activation was 20.3% (inactive) in assay [16] and -12.4% (inactive) in [8]. Moreover, the Potency entry in assay [10] was “inactive”. Also, the Potency in [11] was 39.8 µM (active); in [13], 44.7 µM (active).
